Measurements reported in PubChem BioAssay.
Values without a mark were called inactive. No rule for the calls is given here.

Assay: inhibitors of hydroxyurea-induced Chk1 phosphorylation, primary screen, imaging, HeLa, phospho-Chk1 antibody, percent positive cells (AID 1186)
Conditions: hydroxyurea-induced phospho-Chk1 immunofluorescence imaging, higher = more signal

Going from `Cn1c2c(c3ccccc31)C(=O)C1NC2C=CC1(C)C(=O)OCc1ccccc1` (stereo not drawn) to `O=c1cccc(-c2cccc3ccccc23)o1`, the z-score falls from -0.3 to -0.715.

Compared with `CO[C@H]1O[C@H](CO)[C@@H](OC(=O)Nc2ccccc2-c2ccccc2)[C@H](OC(=O)Nc2ccccc2-c2ccccc2)[C@H]1OC(=O)Nc1ccccc1-c1ccccc1`, `O=C1O[C@H](c2ccccc2)[C@H](c2ccccc2)N2[C@H]1[C@@H](C(=O)NC[C@H](O)c1ccccc1)[C@]1(C(=O)Nc3ccc(C#CC4(O)CCCCCC4)cc31)[C@H]2c1ccccc1OCCO` is lower in z-score: -0.0075 for the first, -0.0899 for the second.

Going from `O=C(NCC(O)CO)[C@@]1(Cc2ccccc2)COC(c2ccc(OCCCO)cc2)=N1` (stereo partly drawn) to `CC(C)C(=C=CC[C@H](O)c1ccccc1OCCO)CCO`, the z-score falls from -0.036 to -0.106.

Compound `COC(=O)c1c2oc(c1C(=O)OC)C(=O)N[C@H](Cc1ccccc1)Cn1nncc1C1(CCCCC1)NC(=O)N[C@H](CO)CC2` has a z-score of -0.971.

Assay: inhibitors of hydroxyurea-induced Chk1 phosphorylation, primary screen, imaging, HeLa, phospho-Chk1 nuclear intensity (AID 1187); also: test concentration not given here
Conditions: hydroxyurea-induced phospho-Chk1 immunofluorescence imaging, higher = more signal

Compared with `[N-]=[N+]=NCc1ccccc1C[C@]1(C(=O)NCc2ccccc2)COC(c2ccc(OCCCO)cc2)=N1`, `[N-]=[N+]=NCc1ccccc1C[C@]1(C(N)=O)N=C(c2ccc(OCCCO)cc2)O[C@H]1c1ccccc1N=[N+]=[N-]` is higher in z-score: -0.737 for the first, -0.0296 for the second.

Going from `COc1ccc([Si](C)(C)[C@H]2[C@H](CC(=O)N(CCO)Cc3ccccc3)O[C@@]3(C(=O)N(Cc4cccc(N5C(=O)c6cccc7cccc5c67)c4)c4ccccc43)[C@@H]2C)cc1` to `C=CCN1C(=O)[C@@]2(O[C@@H](CCO)[C@H]([Si](C)(C)c3ccc(OC)cc3)[C@H]2C)c2cc(NC(C)=O)ccc21`, the z-score rises from -1.11 to 0.348.

Compared with `Cc1ccc(S[C@]2(C(=O)NCC(F)(F)F)CC(=O)N(C3Cc4ccccc4C3)[C@@H]2c2ccc(CO)cc2I)cc1`, `CCCNC(=O)[C@@]1(C)c2ccccc2C(=O)N(Cc2ccc(OC(F)(F)F)cc2)[C@H]1c1ccc(CO)cc1` is lower in z-score: 0.637 for the first, -0.473 for the second.

Going from `O=[N+]([O-])c1ccc(C[n+]2ccc(CCCO)cc2)o1` to `C=CC[C@@]1(C(N)=O)N=C(c2ccc(OCCCO)cc2)O[C@@H]1c1ccccc1N=[N+]=[N-]`, the z-score falls from 0.492 to 0.0164.

First: CCCCC(=C=CC[C@H](O)c1ccccc1OCCO)C[C@H](O)c1cc(Cl)cc(Cl)c1O
Second: CC(C)(C)OC(=O)CC[C@]1(C(=O)NCC(O)CO)N=C(c2ccc(OCCCO)cc2)O[C@H]1c1ccccc1CN=[N+]=[N-] (stereo partly drawn)
The z-score of the first is higher: 1.23 for the first, 0.402 for the second.

Compared with `COc1ccc(C(O)C2C=CC3C(=O)N(c4ccccc4)C(=O)C3N2Nc2ccccc2)c2ccccc12` (stereo not drawn), `O=C1C2C=CC(C(O)c3ccc(-c4ccccc4)s3)N(Nc3ccccc3F)C2C(=O)N1c1ccccc1` (stereo not drawn) is higher in z-score: -0.861 for the first, 0.414 for the second.

First: CCOC(=O)C=Cc1cccc(OC)c1O
Second: CCOC(=O)C1=C[C@@H](C(C)(C)C)N(S(=O)(=O)c2ccc(C)cc2)[C@H]1c1ccc(Cl)c(Cl)c1
The z-score of the first is lower: -1.49 for the first, -0.633 for the second.

Going from `C=CCN1C(=O)[C@]2(Cc3ccccc31)N=C(c1ccc(OCCCO)cc1)O[C@@H]2c1ccccc1` to `C=CC[C@@]1(C(=O)OC)N=C(c2ccc(OCCCO)cc2)O[C@@H]1c1ccccc1CN=[N+]=[N-]`, the z-score falls from 0.0449 to -1.45.

Going from `C=CCC(OC(C)=O)[C@@H]1[C@@H](N(Cc2cc3ccccc3o2)C(=O)c2cccc3ccccc23)c2cc(OCCCO)ccc2N1C(=O)Cc1ccc(OC)cc1` (stereo partly drawn) to `COCCOC(=O)N1C(=O)[C@@]2(c3cc(C#CC4=CCCCC4)ccc31)[C@H](C(=O)N1CCN(c3ncccn3)CC1)[C@H]1C(=O)O[C@H](c3ccccc3)[C@H](c3ccccc3)N1[C@@H]2c1ccc(OCCO)cc1`, the z-score falls from 0.775 to 0.501.

Going from `O=C1C2C=CC(C(O)C3CC=CCC3)N(n3cnnc3)C2C(=O)N1Cc1ccccc1` (stereo not drawn) to `CCN(CC)c1ccc(N2CC=CC34O[C@@H]5/C=C\CCC(C)OC(=O)C5[C@H]3C(=O)N(CCCCCCO)[C@@H]4C2=O)cc1` (stereo partly drawn), the z-score falls from -0.603 to -0.767.

Work on `CN(C)CCCC[C@@H]1NC(=O)[C@@H]2C[C@H](C(=O)NCCCCCN)[C@H](c3ccc(O)cc3)N2C1=O` yielded a z-score of -0.472.
